We go through seven molecules from PubChem BioAssay (NCATS).

The structures appear in SMILES notation. Several values for one entry are separate records, joined by “and”; a condition that tells them apart may be missing. Equal entries are not always repeated. Inconclusive results are not listed. Activity calls are given as the source filed them. Unless noted, calls come from the whole dose curve; as a rule, active = well fitted curve in the direction sought with a large enough effect; inconclusive = small, poorly fitted or top-dose-only effect, or another doubt; inactive = no such curve, though single readings can be large; an effect the other way counts as inactive or inconclusive.

Experiment [1] is described as follows: Cell Viability - N2a (AID 540).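 Note: plate controls were DMSO alone for no effect and tamoxifen control for full effect; nearly all actives have a fitted effect of over 45% in size.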 The following applies: N2a mouse neuroblastoma cell viability; activity change, negative = cytotoxicity: at 92.2 µM (top of the series). The essentials:
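CellTiter-Glo ATP luminescence, read 20 min after reagent at room temperature, reported viability following 40 h compound treatment at 37 °C. N2a mouse neuroblastoma cells seeded 1500/well; Hill equation gave AC50.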

Experiment [2] is described as follows: Cell Viability - SH-SY5Y (AID 544).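 Note: cells exposed to compound for 40 hours; 0% = DMSO alone and -100% = 100 µM tamoxifen; nearly all actives have a fitted effect of over 55% in size.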 The following applies: SH-SY5Y neuroblastoma cell viability; viability change, negative = cytotoxic: at 92.2 µM (top of the series). The essentials:
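Cytotoxicity measured via ATP-dependent luciferase luminescence (CellTiter-Glo) following 40 h, 37 °C exposure of 1500 SH-SY5Y cells per well. Concentration-response data were fitted with the standard Hill equation to give AC50.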

Experiment [3] can be described thus: Cell Viability - Renal Proximal Tubule (AID 545).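 Note: cells exposed to compound for 40 hours; 0% = DMSO only and -100% = 100 µM tamoxifen; nearly all actives have a fitted effect of over 40% in size.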 The gist of the method:
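Viability taken as intracellular ATP (CellTiter-Glo luminescence) after 40 hr, 37 °C compound treatment of primary proximal tubule cells from rat kidney, 1000 cells/well; Hill-equation fits of qHTS concentration-response data gave AC50.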

Experiment [4] has as its target Cytochrome P450 3A4 (Homo sapiens) (UniProt P08684). In words: qHTS Assay for Inhibitors and Substrates of Cytochrome P450 3A4 (AID 884). Note: % is set by controls: 0 for no effect and ±100 for the full control effect; nearly all actives have a fitted effect of over 50% in size. The gist of the method:
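Luminescent readout of luciferin produced by CYP3A4 (20 nM) dealkylation of Luciferin-PPXE, 25 uM (its KM). NADPH-driven reaction ran 60 min at RT after 10 min compound preincubation; data scaled to 57 uM ketoconazole as 100% inhibition.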

Experiment [5] can be described thus: Cell Viability - LYMP2-001 (AID 921).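 Note: 0% = DMSO only and full inhibition = tetraoctylammonium bromide control wells; nearly all actives have a fitted effect of over 70% in size.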 The essentials: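 Cellular ATP loss read by luciferase luminescence after 24 h compound exposure at 37 C in complete medium. LYMP2-001 lymphoblastoid cells, 2500/well; qHTS concentration-response data fitted with Hill equation for AC50.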
Experiment [6] can be described thus: Cell Viability - LYMP2-003 (AID 965).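 Note: cells exposed to compounds for 24 h before reading; 0% = DMSO only and full effect = 92 µM tetraoctylammonium bromide; nearly all actives have a fitted effect of over 50% in size.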 The essentials:
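CellTiter-Glo luminescence quantified ATP loss after 24 h compound treatment of LYMP2-003 lymphoblastoid cells at 37 C. Titration series were fitted with the standard Hill equation to give AC50.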

A short description of experiment [7]: Cell Viability - LYMP2-015 (AID 971).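 Note: 0% = DMSO only and full effect = 92 µM tetraoctylammonium bromide; nearly all actives have a fitted effect of over 55% in size.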 The essentials:
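Cytotoxicity readout: decrease in intracellular ATP (CellTiter-Glo luminescence) in 2500 LYMP2-015 lymphoblastoid cells/well after 24 h compound exposure at 37 C. Concentration-response data fitted with the standard Hill equation to give AC50.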

Experiment [8] in a line: Cell Viability - LYMP2-019 (AID 973).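 Note: 0% = DMSO alone and full effect = 92 µM tetraoctylammonium bromide; nearly all actives have a fitted effect of over 55% in size.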 The gist of the method: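 AC50 values come from Hill-equation fits of luminescent intracellular ATP (CellTiter-Glo, 30 min, room temperature) following 24 h compound exposure at 37 C. Cells: LYMP2-019 lymphoblastoid line, 2500 per well, in complete culture medium.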
Experiment [9] can be described thus: Cell Viability - LYMP2-002 (AID 977).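 Note: plate controls were DMSO only for no effect and 92 µM tetraoctylammonium bromide for full effect.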 The essentials: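 Human lymphoblastoid cells (2500/well) in complete medium were preincubated 5 hr at 37 C, then exposed to compounds for 24 hr at 37 C. Intracellular ATP was read by CellTiter-Glo luminescence; AC50 came from Hill-equation concentration-response fits.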
Experiment [10] in a line: Cell Viability - LYMP2-008 (AID 980). Note: % is set by controls: 0 for no effect and ±100 for the full control effect; nearly all actives have a fitted effect of over 60% in size. The gist of the method:
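Cytotoxicity determined from ATP-dependent luciferase luminescence (CellTiter-Glo) following 24 h compound exposure of human lymphoblastoid LYMP2-008 cells at 37 C. Concentration-response data fitted to the Hill equation to give AC50.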

Experiment [11] can be described thus: Cell Viability - LYMP2-010 (AID 981). Note: % is set by controls: 0 for no effect and ±100 for the full control effect; nearly all actives have a fitted effect of over 55% in size. The gist of the method: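 CellTiter-Glo ATP luminescence measured cytotoxicity after 24 h compound exposure at 37 C. LYMP2-010 cells were seeded at 2500/well, with tetraoctylammonium bromide as control; concentration-response curves gave AC50 values by the Hill equation.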
A short description of experiment [12]: Cell Viability - LYMP2-012 (AID 982).
Experiment [13] is described as follows: Cell Viability - LYMP2-020 (AID 986). The gist of the method: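 Cytotoxicity in qHTS format: luminescent ATP readout from CellTiter-Glo after 24 h compound exposure at 37 C in complete medium. LYMP2-020 lymphoblastoid cells were seeded at 2500/well; concentration-response data fitted to the Hill equation for AC50.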
Experiment [14] in a line: Cell Viability - LYMP2-022 (AID 987). The essentials: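 Cytotoxicity read as decreased cellular ATP (CellTiter-Glo luminescence, 30 min room temperature) after 24 hours compound exposure of 2500 lymphoblastoid LYMP2-022 cells/well at 37 C. Concentration-response data fitted with standard Hill equation for AC50.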
Experiment [15] can be described thus: Cell Viability - LYMP1-002 - Assay at 40 hr (AID 994).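 Note: 0% = DMSO only and full inhibition = 92 µM tetraoctylammonium bromide; nearly all actives have a fitted effect of over 60% in size.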 The gist of the method:
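Cytotoxicity was read as loss of cellular ATP (CellTiter-Glo luminescence) after 40 hr compound exposure at 37 C of 2500 LYMP1-002 lymphoblastoid cells per well. Concentration-response data were fitted with the standard Hill equation to give AC50.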

The nature of experiment [16]: qHTS assay for small molecule agonists of retinoid X receptor alpha signaling (AID 588544). The following applies: HEK293T RXRa-UAS-bla, beta-lactamase reporter, 18 h; 530 nm emission. Background: Quantitative high-throughput screening tests each substance at several concentrations.
Experiment [17] can be described thus: qHTS assay for small molecule antagonists of retinoid X receptor alpha signaling (AID 588546; active = well fitted inhibition curve with a large enough effect in the signal ratio, with a control signal flat, not every such curve was filed as active; the % refers to the signal ratio;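 note: cells stimulated with 9-cis-retinoic acid as agonist; % is set by controls: 0 for no effect and ±100 for the full control effect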). The following applies: HEK293T RXRa-UAS-bla, beta-lactamase ratio, antagonist mode; measured here: W530 green channel, cytotoxicity proxy. The gist of the method: (§1)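 Beta-lactamase reporter inhibition, read as CCF4 fluorescence ratio (ex 405, em 460/530 nm) after 2 h at RT. HEK293T UAS-bla cells, 2500/well, were stimulated with 9-cis-RA at 500 or 100 nM final alongside test compound for 18 h at 37 C.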

The target of experiment [18] is Retinoic acid receptor RXR-alpha (Homo sapiens) (UniProt P19793). The experiment is described as above. The following applies: HEK293T RXRa-UAS-bla, beta-lactamase ratio, antagonist mode. The gist of the method: as §1
Experiment [19] concerns the target Tumor necrosis factor (Homo sapiens) (UniProt P01375). In words: qHTS assay to identify small molecules that stimulate Tumor Necrosis Factor-alpha (TNF-alpha) secretion (AID 651757; active = well fitted curve in the direction sought with a large enough effect in the signal ratio; the % refers to the signal ratio; note: 0% is about no effect). The essentials:
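Secreted TNF-alpha quantified by TR-FRET sandwich of two labeled anti-TNF-alpha antibodies, incubated 3 hr at room temperature. Preceded by 17 hr, 37 C compound treatment of THP-1 cells at 3000 cells/well.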

A short description of experiment [20]: qHTS assay for small molecule antagonists of the retinoid-related orphan receptor gamma (ROR-gamma) signaling pathway - cell viability counter screen (AID 720652; active = well fitted curve in the direction sought with a large enough effect in the repeat runs; an effect the other way counts as inactive or inconclusive;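 note: CHO reporter cells with doxycycline-induced ROR-gamma expression; compound exposure lasted 16 hr before ATP read; % is set by controls: 0 for no effect and ±100 for the full control effect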). The essentials:
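Cytotoxicity counter screen: intracellular ATP (CellTiter-Glo luminescence) measured in the doxycycline-induced CHO RORE-luciferase reporter line after 16 hr compound exposure at 37 C, 5% CO2.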

Chain of Tumor necrosis factor (Homo sapiens) (P01375 whole entry, looked up): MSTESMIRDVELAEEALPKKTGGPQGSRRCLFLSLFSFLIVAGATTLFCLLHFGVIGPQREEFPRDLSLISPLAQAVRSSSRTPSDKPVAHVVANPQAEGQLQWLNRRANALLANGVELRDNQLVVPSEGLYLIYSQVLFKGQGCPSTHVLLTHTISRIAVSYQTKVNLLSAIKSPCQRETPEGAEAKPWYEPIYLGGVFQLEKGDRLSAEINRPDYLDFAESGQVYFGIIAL
Chain of Retinoic acid receptor RXR-alpha (Homo sapiens) (P19793 whole entry, looked up): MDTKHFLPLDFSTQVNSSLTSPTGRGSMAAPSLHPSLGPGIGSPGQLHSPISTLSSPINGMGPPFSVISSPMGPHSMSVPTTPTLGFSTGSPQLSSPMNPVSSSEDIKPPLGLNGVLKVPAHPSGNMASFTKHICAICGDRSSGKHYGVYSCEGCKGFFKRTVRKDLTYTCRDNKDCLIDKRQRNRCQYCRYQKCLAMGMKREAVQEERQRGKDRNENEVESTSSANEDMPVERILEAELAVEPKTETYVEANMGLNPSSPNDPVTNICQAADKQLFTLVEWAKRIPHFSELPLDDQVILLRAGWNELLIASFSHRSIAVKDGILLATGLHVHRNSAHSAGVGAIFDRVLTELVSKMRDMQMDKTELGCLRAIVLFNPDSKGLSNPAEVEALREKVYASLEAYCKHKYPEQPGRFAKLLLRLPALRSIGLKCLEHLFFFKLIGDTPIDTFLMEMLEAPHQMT
Chain of Cytochrome P450 3A4 (Homo sapiens) (P08684 whole entry, looked up): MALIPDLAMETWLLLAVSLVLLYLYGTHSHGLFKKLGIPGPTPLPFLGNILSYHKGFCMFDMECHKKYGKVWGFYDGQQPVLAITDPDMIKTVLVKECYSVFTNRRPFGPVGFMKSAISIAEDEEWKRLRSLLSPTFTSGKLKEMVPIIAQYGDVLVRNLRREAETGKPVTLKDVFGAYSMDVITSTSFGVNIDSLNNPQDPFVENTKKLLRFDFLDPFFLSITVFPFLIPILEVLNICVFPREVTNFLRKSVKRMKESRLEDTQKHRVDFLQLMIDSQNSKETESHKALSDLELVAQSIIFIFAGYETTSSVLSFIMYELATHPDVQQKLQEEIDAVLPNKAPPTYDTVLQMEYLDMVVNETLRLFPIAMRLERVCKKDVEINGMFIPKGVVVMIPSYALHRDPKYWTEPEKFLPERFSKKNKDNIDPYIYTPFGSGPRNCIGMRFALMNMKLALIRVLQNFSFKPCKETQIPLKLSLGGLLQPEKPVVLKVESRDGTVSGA

For `BrCCc1ccccc1`, the Potency result in [1], in experiment [2], in [4], in experiment [5], in [6] and in experiment [7] was “inactive” in each case. Besides, the Potency result in experiment [8], in [9], in experiment [10], in experiment [11], in experiment [12] and in experiment [13] was “inactive” in each case. Besides, the Potency result in experiment [14], in [15] and in experiment [20] was “inactive” throughout. Besides, the molecule was classed as inactive in experiment [3] and in experiment [19]. The values for the max response in experiment [16], in experiment [17] and in experiment [18] were 1.56%, 2.46% and 9.1% (inactive), respectively.

As for `C=CC(=O)OCC(CC)CCCC` (centres undefined), the Potency entry in experiment [1], in [2], in experiment [4], in experiment [5], in [6] and in experiment [8] was “inactive” in each case. Moreover, the Potency entry in experiment [9], in [10], in experiment [11], in [12], in experiment [13] and in [14] was “inactive” throughout. Also, the Potency result in experiment [15] and in [20] was “inactive” each time. Also, the molecule was classed as inactive in [3] and in experiment [19]. Further, the max response in experiment [16] was -3.1% and -13.3%; in experiment [17], -0.0756% and 2.94%; in experiment [18], 4.48% (inactive) and -16.9% (inactive).

With `CN(C)c1ccccc1`, the Potency entry in experiment [1], in [2], in [4], in [5], in experiment [6] and in [7] was “inactive” throughout. The Potency entry in experiment [8], in experiment [9], in experiment [10], in experiment [11], in experiment [12] and in experiment [13] was “inactive” each time. In addition, the Potency result in [14], in experiment [15] and in [20] was “inactive” throughout. In addition, the molecule was called inactive in [3] and in experiment [19]. The results for the max response in [16], in experiment [17] and in [18] were -3.38%, 5.14% and 5.23% (inactive), respectively.

Take `CC(C#N)CCC#N` (centres undefined): the Potency entry in [1], in [2], in [4], in [5], in experiment [6] and in experiment [7] was “inactive” throughout. For the same molecule, the Potency entry in [8], in [9], in experiment [10], in [11], in experiment [12] and in experiment [13] was “inactive” throughout. Also, the Potency entry in experiment [14], in experiment [15] and in experiment [20] was “inactive” in each case. The result in experiment [3] and in experiment [19] was inactive. The max response is -11.4% in experiment [16], -1.82% in experiment [17] and -1.63% (inactive) in experiment [18].

Take `c1ccc(C2CO2)cc1` (centres undefined): the Potency entry in experiment [1], in experiment [2], in experiment [4], in [5], in [6] and in experiment [7] was “inactive” each time. Also, the Potency entry in experiment [8], in [9], in [10], in experiment [11], in [12] and in experiment [13] was “inactive” throughout. For the same molecule, the Potency result in experiment [14], in [15] and in experiment [20] was “inactive” throughout. Besides, the outcome in experiment [3] and in experiment [19] was inactive. Further, the max response was -3.27% in experiment [16], -9.84% in experiment [17] and 32.3% (inactive) in experiment [18].

As for `Clc1ccccc1`, the Potency result in experiment [1], in experiment [2], in [4], in experiment [5], in experiment [6] and in experiment [7] was “inactive” in each case. In addition, the Potency entry in [8], in [9], in [10], in experiment [11], in experiment [12] and in experiment [13] was “inactive” each time. Moreover, the Potency result in experiment [14], in [15] and in experiment [20] was “inactive” throughout. The result in experiment [3] and in experiment [19] was inactive. The max response in experiment [16] was -8.37%; in [17], -7.38%; in [18], -2.2% (inactive).

Turning to `Clc1ccc(C(Cl)(Cl)Cl)cc1Cl`, the Potency result in experiment [1], in experiment [2], in experiment [4], in [5], in experiment [6] and in experiment [7] was “inactive” throughout. In addition, the Potency result in experiment [8], in experiment [9], in experiment [10], in experiment [11], in experiment [12] and in [13] was “inactive” throughout. Besides, the Potency entry in experiment [14], in [15] and in experiment [20] was “inactive” each time. For the same molecule, the result in experiment [3] and in [19] was inactive. Moreover, the values for the max response in [16], in [17] and in experiment [18] were -3.09%, -6.09% and -3.13% (inactive), respectively.
